Bioassay records (PubChem BioAssay)
A selection: hits, their analogues and other compounds. The true share with any hit is near 2.6%.
Cruzain noTriton: cruzain (T. cruzi) inhibition without detergent | P25779 | purified cruzain, Z-FR-AMC fluorescence, no detergent | Potency, µM, for inactives: max response, negative = inhibition, hits mostly inhibitors | hit rate 2.3% among 200,000 | AID 1476;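 further: plate controls were enzyme without inhibitor for no effect and buffer without enzyme for full effect; nearly all actives have a fitted effect of over 40% in size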
Target sequence (P25779 123-467 limits assumed): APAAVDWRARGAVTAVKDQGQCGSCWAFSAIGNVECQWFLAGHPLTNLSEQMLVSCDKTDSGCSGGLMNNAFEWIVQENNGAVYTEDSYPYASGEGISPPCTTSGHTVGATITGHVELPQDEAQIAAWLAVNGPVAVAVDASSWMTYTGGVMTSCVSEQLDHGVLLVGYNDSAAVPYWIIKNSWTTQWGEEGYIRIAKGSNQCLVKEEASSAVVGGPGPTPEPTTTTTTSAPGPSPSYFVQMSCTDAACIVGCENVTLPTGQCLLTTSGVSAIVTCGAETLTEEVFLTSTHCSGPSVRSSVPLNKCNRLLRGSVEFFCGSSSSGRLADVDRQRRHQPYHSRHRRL
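Purified cruzain at 1.5 nM, pre-incubated 15 min with compound at room temperature in 100 mM sodium acetate pH 5.5, 5 mM DTT, 0.00005% Triton X-100. Reaction started with 2 uM Z-FR-AMC; AMC fluorescence increase over 60 s gives rate.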
Cruzain inh Det: inhibitors of Trypanosoma cruzi cruzain with detergent; P25779; purified cruzain, Z-FR-AMC fluorescence, 0.01% Triton; Potency, µM, without a hit: max response, negative = inhibition, usual class: inhibitors; hit rate 0.43% among 200,000;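 further: plate controls were neutral wells for no effect and buffer without enzyme for full effect; nearly all actives have a fitted effect of over 40% in size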
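15 min RT preincubation of 1.5 nM cruzain with compound, then 2 uM Z-FR-AMC added; kinetic AMC fluorescence, 60 s delta. Triton X-100 0.01%, pH 5.5.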
The depositor's hits bear a star; u = inconclusive. The call rests on the fitted dose curve; in most records, active means well fitted curve in the direction sought with a large enough effect; inconclusive means small, poorly fitted or top-dose-only effect, or another doubt; inactive means no such curve, though single readings can be large; an effect the other way counts as inactive or inconclusive. Potency means the concentration at half of the fitted maximal effect.

SMILES	Cruzain noTriton	Cruzain inh Det
CC(=O)c1nn(-c2cccc(Br)c2)cc1C(=O)c1ccc(C)cc1	0%	-4%
Cc1ccc(NC(=O)C2CC(=O)N/C(=N/N=C/c3ccco3)S2)cc1 (configuration not stated)	u	-2%
COc1ccc(-n2c(=O)c3ccccc3n(Cc3cccc(C)c3)c2=O)cc1	5%	0%
COc1ccc(N2CCN(Cc3cc(=O)oc4cc5c(cc34)CCCC5)CC2)cc1	13µM*	0%
Cc1ccc(NC(=O)/C(C#N)=C/c2cc(C)n(-c3ccc(N4CCOCC4)c([N+](=O)[O-])c3)c2C)c(C)c1	u	-1%
O=C(Nc1ccccc1F)c1ccc(Cn2nc(N3CCN(c4ccccc4)CC3)ccc2=O)o1	11%	-4%
Cc1ccc(-n2c(=O)c3oc4ccccc4c3n(CC(=O)Nc3ccc(F)c(Cl)c3)c2=O)cc1C	10µM*	-3%
O=c1oc2c(CN3CCOCC3)c(O)ccc2c2ccccc12	-17%	-5%
Cc1cccc(C)c1OCC(=O)Nc1cccc(-c2nnc(-c3ccccc3)o2)c1	u	4%
CCOC(=O)c1c(-c2ccccc2)oc2ccc(OCc3ccccc3Br)cc12	6%	0%
O=C(CNC(=O)c1ccccc1)NCC(=O)OCC(=O)c1ccc(F)cc1	-8%	-5%
CC(C)=CCn1cnc2c1c(=O)n(C)c(=O)n2C	-7%	2%
CC(C)(C)c1ccc(C(=O)NC2(C(F)(F)F)NC(=O)N(CCc3ccccc3)C2=O)cc1 (configuration not stated)	5%	-1%
CN(C)c1ccc(N=NS(=O)(=O)O)cc1	-12%	-11%
Clc1ccc(-c2nc3ccccn3c2Nc2ccc3c(c2)OCCO3)s1	u	-7%
CCc1ccc(N2C(=O)NC(=O)/C(=C\c3cccn3CCOc3ccc(C(C)C)cc3)C2=O)cc1	10µM*	-1%
Cc1ccsc1/C=C(\C(=O)c1ccc(OC(C)C)cc1)c1nc2ccccc2o1	32µM*	-5%
Cc1ccc(OCC(=O)Nc2ccc(-c3nc4ccc(C)cc4o3)cc2)cc1	25µM*	1%
O=C(Nc1ccccc1)Nc1nnc(/C=C/c2ccccc2Cl)s1	25µM*	-4%
O=C1C2CCCN2c2ccc(S(=O)(=O)N3CCOCC3)cc2N1Cc1ccccc1F (configuration not stated)	7%	-3%
Cc1nc(N2CCCC2)ncc1C(=O)N1CCN(c2ccc(Cl)cc2)CC1	u	-8%
O=C(Cn1nnc(-c2cccc(C(F)(F)F)c2)n1)NC(=O)NCc1ccco1	16µM*	5%
C=C(C)CSc1nc(-c2ccccc2)cc(-c2ccc(OC)cc2)c1C#N	-29%	-4%
COc1ccc2cc(C#N)c(SCC(=O)NNC(=O)Cc3ccccc3)nc2c1	13µM*	4%
O=C1C2C3C=CC(C4CC34)C2C(=O)N1/N=C/c1ccc([N+](=O)[O-])s1 (configuration not stated)	-1%	-2%
SMILES	Cruzain noTriton	Cruzain inh Det
Cc1cc(C)c(NC(=O)CSc2nc(=O)n(Cc3ccncc3)c3c2CCC3)c(C)c1	-12%	-3%
COc1cc2ccccc2cc1C(=O)Nc1ccc(Cl)c(-c2nc3ccccc3o2)c1	3.2µM*	-2%
COc1ccccc1N=Cc1nc(-c2ccccc2)oc1OC(C)=O	20µM*	25µM*
COc1cccc(-n2c(SCC(=O)c3ccccc3)nc3c([nH]c4ccccc43)c2=O)c1	2%	3%
COC(=O)c1cc(OC)c(OC)cc1NC(=O)c1ccc2c(c1)CCN2S(C)(=O)=O	-7%	-2%
COC(=O)c1ccc(Cn2c(SCc3cccc(C)c3)nc3ccncc32)cc1	u	-9%
COc1cc(SC#N)ccc1N=Cc1c(C)[nH]n(-c2ccc(C)cc2C)c1=O	-17%	-2%
COC(=O)c1ccc2c(c1)c(C#Cc1ccccc1)c(-c1ccccc1)n2C	18µM*	-3%
COc1ccc(-n2c(CCC(=O)O)ccc2-c2ccccc2)c(OC)c1	-7%	-9%
Cc1ccc2[nH]c(=O)c(CN(CCc3ccccc3)Cc3nnnn3CC3CCCO3)cc2c1 (configuration not stated)	24%	-7%
CCOc1ccccc1NC(=O)c1sc2nc(-c3ccc(OC)cc3)ccc2c1N	-30%	-5%
Cc1ccc(C)c(CN2C(=O)c3ccccc3S(=O)c3ccc(C(=O)N4CCN(c5cccc(Cl)c5)CC4)cc32)c1 (configuration not stated)	-2%	0%
CCC(C(=O)NC1CCCCC1)n1c(SCc2cccc(C)c2)nc2ccncc21 (configuration not stated)	u	14µM*
Fc1ccc(Nc2c3c(nc4nncn24)CCC3)cc1	-14%	-2%
CC(=O)N[C@H](c1ccccc1)[C@@]1(C)C[C@@H]1[C@@H](C)C(=O)Nc1ccc2ccccc2c1	-4%	-4%
Cc1cc(N2CCC(C(=O)NCCC(C)C)CC2)n2nc(C)c(-c3ccc(Cl)cc3)c2n1	-1%	-1%
N#Cc1c(NC(=O)CSc2nc(-c3ccccc3)cc(C(F)(F)F)n2)sc2c1CCC2	u	-9%
CC(=O)c1cccc(NS(=O)(=O)c2c(C)nc3sc(C)cn3c2=O)c1	0%	-5%
Cc1ccc(NCCC(=O)c2ccc(Br)cc2)cc1	20µM*	-1%
COc1cc(Nc2nc(SCC(=O)c3ccc(Br)cc3)nc3ccccc23)cc(OC)c1	u	2%
COCC(=O)Nc1nnc(Cc2ccc(OC)cc2)s1	-3%	2%
COc1ccc(C(=O)Nn2c(SCc3ccc([N+](=O)[O-])cc3)nc3ccccc3c2=O)cc1	32µM*	6%
Cc1cc(F)ccc1S(=O)(=O)Nc1ccc2c(c1)CCCN2C(=O)c1cccs1	14%	-6%
O=C(N/N=C/c1ccc[nH]1)c1ccccc1[N+](=O)[O-]	-10%	-4%
Cc1nc(NC(=O)c2ccccc2)sc1-c1csc(N)n1	-14%	-9%
SMILES	Cruzain noTriton	Cruzain inh Det
COc1cc(NC(=O)C(NC(=O)C2CCC(C)CC2)C(C)C)cc(OC)c1OC (configuration not stated)	7%	0%
CCC(C)NC(=O)CCCc1nnc2n(CC(C)C)c(=O)c3sccc3n12 (configuration not stated)	8%	0%
O=C(O)CCC(=O)c1cccc2ccccc12	-9%	-2%
Cc1sc(NC(=O)COc2ccccc2)c(C#N)c1-c1ccccc1	-18%	u
Cc1ccc(S(=O)(=O)c2nnn3c2nc(NCc2ccc4c(c2)OCO4)c2sccc23)cc1	9%	-6%
Cc1cc(=O)oc2c(OS(C)(=O)=O)c(OS(C)(=O)=O)ccc12	6%	3%
COc1cccc(NS(=O)(=O)c2ccc3[nH]cc(C(=O)NC4CC4)c(=O)c3c2)c1	-5%	-10%
Cc1ccc(-c2csc(/C(C#N)=C/Nc3ccccc3SC(F)(F)F)n2)cc1	10µM*	0%
Cc1ccc(-c2nc3ccccc3o2)cc1NC(=S)NC(=O)c1cc2ccccc2o1	6.3µM*	-1%
